Measured values as given in ChEMBL document CHEMBL3988442, “University of Dundee, Small-Polar-MMV Screening Library” (2021).

What was measured:
[1] = target: T1, Aspartate--tRNA(Asp/Asn) ligase (Mycobacterium tuberculosis (strain ATCC 25618 / H37Rv)) (UniProt P9WFW3); test: Assay for Asp RNA synthetase-1 from Mycobacterium tuberculosis; assay type: functional; set-up: scale not given: direction of the effect not stated beside the values; details: 30 µM; note: in the data most compounds retested in dose-response had high values
T1 sequence (whole entry): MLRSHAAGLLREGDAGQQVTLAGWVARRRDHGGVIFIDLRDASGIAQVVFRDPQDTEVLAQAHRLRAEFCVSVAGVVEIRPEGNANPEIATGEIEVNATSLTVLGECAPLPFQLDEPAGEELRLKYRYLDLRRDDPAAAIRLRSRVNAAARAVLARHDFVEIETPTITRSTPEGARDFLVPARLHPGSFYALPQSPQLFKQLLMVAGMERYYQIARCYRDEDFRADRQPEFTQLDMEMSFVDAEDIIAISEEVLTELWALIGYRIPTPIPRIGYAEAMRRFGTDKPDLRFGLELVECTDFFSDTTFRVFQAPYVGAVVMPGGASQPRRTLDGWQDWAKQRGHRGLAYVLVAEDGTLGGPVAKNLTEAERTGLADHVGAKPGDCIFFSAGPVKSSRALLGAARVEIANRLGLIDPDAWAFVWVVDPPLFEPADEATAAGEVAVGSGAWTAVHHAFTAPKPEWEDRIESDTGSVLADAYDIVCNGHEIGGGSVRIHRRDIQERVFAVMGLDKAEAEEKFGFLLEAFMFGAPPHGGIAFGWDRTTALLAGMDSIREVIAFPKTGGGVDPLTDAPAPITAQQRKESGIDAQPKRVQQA

[2] = target: Shiga toxin 2 (Escherichia coli O157:H7) (UniProt P09385+P09386); test: E. coli 0.157:H7 Shiga Toxin SOP - stx2 screening assay; assay type: functional; set-up: scale not given: direction of the effect not stated beside the values; details: 30 µM

Row | Structure (SMILES) | Percent Effect [1] [%] | Percent Effect [2] [%]
1 | CCN(C(=O)COC)C(c1cccnc1)c1ccc2c(c1)CCO2 (configuration not stated) | 2.07 | -29.4
2 | Cc1nccc(-c2cccc(NCC(=O)N3CCCCCCC3)c2)n1 | 1.07 | 18.8
3 | Cc1nc(C)n(CC2CCCN2CCCc2ccccc2)n1 (configuration not stated) | 0.747 | -14.3
4 | CCS(=O)(=O)N1CCC(c2cc3n(n2)[C@@H](C(F)(F)F)C[C@@H](C)N3)CC1 | 5.23 | 13
5 | CC(C)(C)C(=O)NS(=O)(=O)c1ccc(C#N)cc1C(F)(F)F | 0.681 | 21.9
6 | c1ccc(-c2cnc(CNC3CCCN(c4cccnn4)C3)o2)cc1 (configuration not stated) | -3.48 | 4.96
7 | Cc1ccc(OCCC(=O)NC2CCc3nccn3C2)cc1 (configuration not stated) | -1.56 | -18
8 | COCCN1C[C@@H]2CCCO[C@@H]2[C@H](N(C)Cc2ccco2)C1 | 0.0735 | -6.84
9 | Cc1cc(CN2CCN(C(=O)Nc3cccnc3)CC2)on1 | -2.97 | 26.4
10 | Cn1cc(N2CCC(NC(=O)c3c(F)cccc3F)C2=O)cn1 (configuration not stated) | 0.409 | -11.8
11 | Cc1nc(C)n(CC2CCCCN2CCC(=O)Nc2cc(C)on2)n1 (configuration not stated) | -3.42 | 5.91
12 | Cc1ccc2c(c1)CCC21CCN(C(=O)CO)CC1 | 5.32 | -38.4
13 | Cc1cnn(CC2CCCCN2C(=O)Cc2csc(C)n2)c1 (configuration not stated) | -2.23 | 1.16
14 | COC(=O)c1ccc(S(=O)(=O)NCc2cccnc2N(C)C)cc1 | -3.4 | 12
15 | Cc1cc(C)n(CC2CCCN2C(=O)c2cnn(C)c2C2CC2)n1 (configuration not stated) | 1.84 | 1.91
16 | Cc1noc(Cl)c1CC(=O)N1CCCC(n2cccn2)C1 (configuration not stated) | 2.08 | 32.6
17 | NC(=O)C1CCN(C(=O)c2ccn(-c3ccc(F)cc3)n2)C1 (configuration not stated) | 9.24 | 3.03
18 | O=C(CCN1CCCC1=O)NCc1cccnc1Oc1ccccc1 | -8.91 | 8.3
19 | Cc1noc(CCCC(=O)NC(C)c2cn(-c3ccccc3)nn2)n1 (configuration not stated) | -5.92 | 0.819
20 | O=C(c1ccc2c(c1)COC2)N1CCN(CC2CC2)CC1 | -0.514 | -1.4
21 | CC(C)CN1C[C@@H]2CN(C(=O)[C@H]3CCCO3)C[C@@H]2C1=O | 1.02 | -18.1
22 | CCNC(c1cccnc1)c1cc(C)cc(C)c1 (configuration not stated) | -2.55 | -3.23
23 | COCCn1ccc(=O)c(OCC(=O)Nc2cccc(C(C)=O)c2)c1C | -4.27 | -43.8

Row | Structure (SMILES) | Percent Effect [1] [%] | Percent Effect [2] [%]
24 | CN(C)C(=O)CNC(=O)CCn1ncc2c(Cl)cccc21 | -0.813 | -27.9
25 | Cc1cnn(CCCNC(=O)N2CCCCC(N3CCCC3)C2)c1 (configuration not stated) | 1.48 | 22.3
26 | COC(=O)CCc1c(C)nn(-c2nc(C)cc(=O)[nH]2)c1C | -5.2 | -12.7
27 | O=C(c1ccco1)N1CCC2(CCC(=O)N2Cc2cccc(F)c2)CC1 | 1.32 | -6.58
28 | Cc1scc(C(=O)N2CCC3(CCCN(C)C3=O)C2)c1-c1ccccc1 (configuration not stated) | 2.02 | 8.94
29 | Cc1ccc(NC2CCN(C(=O)c3cccn3C)CC2)nn1 | -9.26 | -60.3
30 | CSc1ncccc1C(=O)N1CCC(c2nc3c(C)cccc3[nH]2)CC1 | 3.63 | -17.2
31 | CC1CCN(CCNC(=O)C2CCN(S(N)(=O)=O)CC2)CC1 | 1.78 | 0.821
32 | c1ccc(OC[C@]23COC[C@H]2CN(c2ncccn2)C3)nc1 | 1.95 | -23.2
33 | COC(=O)c1sccc1S(=O)(=O)N1CCC(Oc2ncccc2Cl)CC1 | -5.87 | 4.83
34 | Cc1oc(C(=O)O)cc1S(=O)(=O)Nc1cc(Cl)ccc1F | -2.58 | 17.5
35 | Cc1cc(N2CCC3(CCC(=O)N(CC4CC4)C3)CC2)nc(N)n1 | -0.719 | 0.426
36 | CCC(C)c1noc(C2CCN(C(=O)c3cccnc3)CC2)n1 (configuration not stated) | 17 | -27.8
37 | COc1ccccc1OCCN1CCC(N2CCNC2=O)CC1 | -1.95 | 21
38 | CC1CN(CC(=O)Nc2cccnc2)CCN1c1nccs1 (configuration not stated) | 0.466 | 7.04
39 | CCc1nc(C2CCCN2Cc2nnc(Cc3ccccc3)o2)no1 (configuration not stated) | -0.231 | 6.08
40 | Cc1ccc(C(CNCC2CC2)N2CCOCC2)s1 (configuration not stated) | 3.84 | -22.1
41 | CCN(Cc1nc(C(C)C)no1)Cc1cccs1 | 0.386 | -23.8
42 | O=C(c1ccnnc1)N1C[C@@H](OCC2CCCC2)[C@H]2OCCC[C@H]21 | 7.95 | -3.97
43 | O=C1CC2(CCCNC2)C(=O)N1Cc1ccc(F)cc1 (configuration not stated) | 3.3 | -4.45
44 | CSCCCN1CCn2nc(CNC(C)=O)cc2C1 | 3.05 | -62.7
45 | O=C(NC[C@H]1OC[C@@H]2CCN(C(=O)c3ccco3)C[C@@H]21)C1CC1 | 3.37 | -7.69
46 | c1ccc(-c2noc(CN3CCC(c4ccn[nH]4)CC3)n2)cc1 | 0.903 | -15.7
